Assay outcomes: PubChem, several laboratories
Neddylation inh: blocks human cullin neddylation; calls only at 25 µM; 360,000 compounds, 0.58% hits; TR-FRET cullin neddylation, biochemical; P61081+Q13564; in the data active means inhibition above about 36%
proKLK7 act: activators of human kallikrein-7 zymogen | P49862 | activation, % at 7 µM | purified proKLK7, EDANS-DABCYL substrate fluorescence; 100% is mature enzyme control, 0% vehicle | 370,000 compounds, 0.9% hits;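 active means activation above the mean of all tested compounds plus 3 SD, computed per campaign excluding outliers beyond control limits, cut at about 13% in these data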
PfGluPho inh: PfG6PD (Plasmodium falciparum) enzyme inhibition. inhibition, % at 20 µM. 350,000 compounds, 0.78% hits. PfGluPho enzyme, NADPH resazurin-diaphorase fluorescence. AID 504690;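 active means inhibition reaching at least a set limit at 20 µM in the primary screen, cut at about 59% in these data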
FAS-TE inh: blocks the thioesterase domain of human fatty acid synthase; 360,000 compounds, 0.67% hits; recombinant FAS-TE, OMFH fluorogenic substrate, fluorescence endpoint; inhibition, % at 15 µM;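 active means compounds whose normalised, plate-corrected inhibition of enzyme fluorescence in the single-dose primary screen is 50% or more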
Target sequence (P49327 whole entry, looked up, the tested form may be a part): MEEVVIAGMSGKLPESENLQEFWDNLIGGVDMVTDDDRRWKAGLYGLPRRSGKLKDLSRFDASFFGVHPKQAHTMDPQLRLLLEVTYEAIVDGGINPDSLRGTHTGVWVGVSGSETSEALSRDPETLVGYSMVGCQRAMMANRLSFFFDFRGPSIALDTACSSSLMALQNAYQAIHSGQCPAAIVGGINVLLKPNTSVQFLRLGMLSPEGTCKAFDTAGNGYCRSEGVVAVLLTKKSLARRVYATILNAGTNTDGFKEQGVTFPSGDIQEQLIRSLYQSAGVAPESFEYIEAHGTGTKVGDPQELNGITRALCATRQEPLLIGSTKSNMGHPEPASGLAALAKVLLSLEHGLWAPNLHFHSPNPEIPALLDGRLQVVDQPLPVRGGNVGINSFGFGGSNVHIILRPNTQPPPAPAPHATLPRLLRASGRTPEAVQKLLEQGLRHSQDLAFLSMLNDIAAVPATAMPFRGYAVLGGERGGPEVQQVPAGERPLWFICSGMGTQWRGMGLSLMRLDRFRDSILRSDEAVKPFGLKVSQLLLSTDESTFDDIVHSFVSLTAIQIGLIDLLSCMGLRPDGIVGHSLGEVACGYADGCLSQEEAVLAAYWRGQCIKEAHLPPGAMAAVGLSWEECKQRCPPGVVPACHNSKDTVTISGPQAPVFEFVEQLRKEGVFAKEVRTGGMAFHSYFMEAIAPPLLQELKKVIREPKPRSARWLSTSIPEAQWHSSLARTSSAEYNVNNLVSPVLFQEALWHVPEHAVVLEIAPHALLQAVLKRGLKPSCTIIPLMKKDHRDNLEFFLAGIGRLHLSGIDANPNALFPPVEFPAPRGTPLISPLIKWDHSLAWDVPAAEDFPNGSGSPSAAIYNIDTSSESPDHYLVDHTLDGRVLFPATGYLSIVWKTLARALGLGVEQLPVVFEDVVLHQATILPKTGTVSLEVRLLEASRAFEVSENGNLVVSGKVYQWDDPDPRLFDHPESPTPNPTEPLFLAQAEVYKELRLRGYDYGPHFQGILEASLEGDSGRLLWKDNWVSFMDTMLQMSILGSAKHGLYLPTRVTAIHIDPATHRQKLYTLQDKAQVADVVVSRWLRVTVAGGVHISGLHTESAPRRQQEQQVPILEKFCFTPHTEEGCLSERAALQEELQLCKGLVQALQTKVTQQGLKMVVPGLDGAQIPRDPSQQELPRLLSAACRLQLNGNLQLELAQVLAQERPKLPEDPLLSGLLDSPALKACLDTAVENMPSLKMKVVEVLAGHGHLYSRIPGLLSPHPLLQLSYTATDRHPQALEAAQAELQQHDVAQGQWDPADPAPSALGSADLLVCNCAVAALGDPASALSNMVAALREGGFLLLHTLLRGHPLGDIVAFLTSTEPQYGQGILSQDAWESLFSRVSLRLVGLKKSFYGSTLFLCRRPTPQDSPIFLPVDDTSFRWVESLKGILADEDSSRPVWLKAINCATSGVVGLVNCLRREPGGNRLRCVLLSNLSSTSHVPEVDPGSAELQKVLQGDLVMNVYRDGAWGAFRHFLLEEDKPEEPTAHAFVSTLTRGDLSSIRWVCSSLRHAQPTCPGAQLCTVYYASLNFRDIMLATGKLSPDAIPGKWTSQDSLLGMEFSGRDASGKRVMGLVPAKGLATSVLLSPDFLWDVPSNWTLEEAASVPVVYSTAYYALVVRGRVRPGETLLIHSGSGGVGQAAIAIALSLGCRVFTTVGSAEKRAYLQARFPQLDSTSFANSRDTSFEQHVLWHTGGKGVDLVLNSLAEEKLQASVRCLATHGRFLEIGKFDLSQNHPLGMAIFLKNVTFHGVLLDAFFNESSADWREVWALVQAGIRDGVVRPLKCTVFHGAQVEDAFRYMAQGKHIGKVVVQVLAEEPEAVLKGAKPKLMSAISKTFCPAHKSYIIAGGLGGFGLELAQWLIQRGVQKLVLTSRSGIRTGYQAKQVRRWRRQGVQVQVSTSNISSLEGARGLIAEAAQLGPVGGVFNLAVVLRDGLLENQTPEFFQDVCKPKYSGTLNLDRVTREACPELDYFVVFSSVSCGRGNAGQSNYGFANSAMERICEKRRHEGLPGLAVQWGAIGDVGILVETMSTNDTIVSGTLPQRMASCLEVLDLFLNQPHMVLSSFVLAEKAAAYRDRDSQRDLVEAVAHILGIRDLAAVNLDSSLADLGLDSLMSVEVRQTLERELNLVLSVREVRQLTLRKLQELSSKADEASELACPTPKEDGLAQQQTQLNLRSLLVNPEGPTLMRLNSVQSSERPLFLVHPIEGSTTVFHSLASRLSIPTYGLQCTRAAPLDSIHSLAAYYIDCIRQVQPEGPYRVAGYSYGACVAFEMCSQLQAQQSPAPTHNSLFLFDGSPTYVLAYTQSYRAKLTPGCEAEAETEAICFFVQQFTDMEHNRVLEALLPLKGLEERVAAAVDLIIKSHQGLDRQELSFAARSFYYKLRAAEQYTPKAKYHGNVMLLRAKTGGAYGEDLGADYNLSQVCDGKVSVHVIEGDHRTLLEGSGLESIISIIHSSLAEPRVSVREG
Numbers stand for hits; i = inactive; nt = no result given; + = active, no number. Sampled rows, rich in hits. Any-hit rate of the full collection: about 2.7%.

SMILES	Neddylation inh	proKLK7 act	PfGluPho inh	FAS-TE inh
CCc1nc(Nc2ccncc2)c2oc3ccccc3c2n1	+	i	i	i
Cc1cccc(NC(=O)C2CCCN(c3nnc(-n4cccc4)s3)C2)c1C (stereo not given)	nt	i	nt	nt
N#Cc1ccccc1N1CCN(S(=O)(=O)c2ccc3c(c2)CCC(=O)N3)CC1	nt	i	nt	nt
NC(=O)c1ccc(N=Cc2ccc([N+](=O)[O-])s2)cc1	i	i	72.3	i
CCOc1ccc2c(c1)C(C)=CC(C)(C)N2C(=O)Nc1ccccc1	i	nt	78	i
O=C1C=CC(=O)N1CCCCCCN1C(=O)C=CC1=O	nt	i	95	nt
COc1ccc(/C=C2\SC(c3ccc(C)cc3)=NC2=O)cc1OC	i	i	i	i
C#CCOCCOCCOCCNc1nc(N2CCN(C(=O)[C@H](CCCCN)n3cc([C@@H](N)C(C)CC)nn3)CC2)nc(N2CCN(C(=O)[C@H](Cc3cc4ccccc4[nH]3)n3cc([C@@H](N)CC(C)C)nn3)CC2)n1 (stereo not given in full)	i	nt	60	i
O=S(=O)(Nc1cccc(-c2cn3cccnc3n2)c1)c1ccc(-c2ccccc2)cc1	nt	i	i	i
CC(=O)N1CCCC(C)(C(=O)N(C)Cc2cccc3ccccc23)C1 (stereo not given)	i	i	nt	i
COC(=O)[C@]12C[C@H](CC(=O)NCCc3ccccc3OC)C(=O)N(CCc3ccc(OC)c(OC)c3)C1=C[C@H](COCc1ccccc1)O[C@@H]2C	nt	i	nt	nt
C#CCOCCOCCOCCNc1nc(N2CCN(C(=O)CCCCCCCCCCNC(=O)[C@H]([C@@H](C)CC)n3cc(CCCCN=C(N)N)nn3)CC2)nc(N2CCN(C(=O)CCCCCCCCCCNC(=O)[C@H](CCCCN)n3cc(C)nn3)CC2)n1	nt	nt	72	nt
C=CC(=O)Nc1cccc(Oc2ccnc3[nH]ccc23)c1	+	nt	i	i
CCOC(=O)CCc1c(C)c2ccc(O)cc2oc1=O	nt	45	i	i
Nc1ccc(S(N)(=O)=O)cc1	i	i	i	i
O=C(NCCCN1CCOCC1)c1ccc2c(c1)N(Cc1ccccc1)CCS2	nt	i	i	i
O=C(NCCc1ccccc1)OCc1cn(-c2cccc(F)c2F)nn1	nt	i	nt	nt
COC(=O)c1ccc(Cn2ccc3ccc(-c4ccc5ccn(C(=O)c6ccccc6C)c5c4)cc32)cc1	nt	i	nt	nt
[O-]/[N+](=C/c1ccc(F)cc1)c1ccc(Cl)cc1	i	nt	64.7	i
CC(C)C1C(=O)N(Cc2cn(CCC3OCCCO3)nn2)CCS(=O)(=O)N1Cc1ccc(-c2ccc(F)nc2)cc1 (stereo not given)	i	i	i	i
O=C1[C@H]2[C@@H](c3ccc(Cl)cc3)N3C(=O)N(c4cccc(F)c4)C(=O)[C@@]3(Cc3ccc(Cl)cc3)[C@H]2C(=O)N1C1CCCCC1	i	nt	i	96
CCC(=O)Nc1c(C#N)c2nc3ccccc3nc2n1C1CCCCC1	i	i	i	i
C[C@H]1C2CC(OC(=O)Nc3cccc(F)c3)C(C2)[C@H]2CCCCN21 (stereo not given in full)	nt	i	nt	nt
COC(=O)[C@]1(CNS(=O)(=O)C2CC2)CC(=O)N(C)[C@@H]1c1ccccc1	nt	i	nt	nt
Cc1cc(C)n2c(NC3CCCCC3)c(-c3ccccn3)nc2n1	i	i	nt	i
SMILES	Neddylation inh	proKLK7 act	PfGluPho inh	FAS-TE inh
Cc1cccc([C@@H]2[C@@H]3C(=O)N(Cc4ccccc4)C(=O)[C@@H]3[C@]3(C)C(=O)N(c4ccc(C(F)(F)F)cc4)C(=O)N23)c1	i	nt	i	81
CCOC(=O)Oc1ccc2c(=O)c(Oc3cccc(C)c3)coc2c1	nt	75.9	i	i
Cc1ccc(Nc2c(-c3ccc(C)o3)nc3cnccn23)cc1	nt	i	68.5	i
C#CCOCCOCCOCCNc1nc(N2CCN(C(=O)CCCCCCCCCCNC(=O)[C@H]([C@@H](C)CC)n3cc(CCCCN=C(N)N)nn3)CC2)nc(N2CCN(C(=O)CCCCCCCCCCNC(=O)[C@H](CO)n3cc(CCCCCN)nn3)CC2)n1	i	nt	64	i
C=CCN1C(=O)[C@@H](CC(=O)NCc2cccc(C(F)(F)F)c2)[C@]2(C(=O)OC)CCCCC=C12	nt	i	nt	nt
C[C@H](O)[C@@H]1C(=O)N2CCc3c([nH]c4c(-c5ccccc5)cccc34)[C@@H]2C[C@@H]1N(C)C(=O)c1ccco1	nt	i	nt	nt
CSc1nc(=S)c2[nH]c(=S)[nH]c2[nH]1	i	i	87.8	i
O=C(NC1CCCCN(Cc2ccc(OC(F)(F)F)cc2)C1=O)c1cccc(F)c1 (stereo not given)	nt	i	nt	nt
Cc1cc2c(c(=O)o1)[C@@]1(C(=O)Nc3ccccc31)C1=C(CCCC1=O)O2	nt	i	nt	nt
CCOc1cc(C2C(C#N)=C(N)OC(C)=C2C(C)=O)c(Br)c(Br)c1OC(C)C (stereo not given)	i	nt	i	72
COc1ccc2[nH]c(C(=O)N/N=C/c3ccc(O)cc3O)cc2c1	+	i	i	i
COc1cc2c(cc1OC)C(c1ccc(Cl)cc1)=NCC2	i	i	i	i
COc1cccc(/C=N/NC(=O)c2ccc3nc[nH]c3c2)c1O	i	i	i	i
COC(=O)c1ccccc1NS(C)(=O)=O	i	i	i	i
Cc1cccc(C(=O)Nc2nnc(S(=O)(=O)N(C)Cc3ccco3)s2)c1	i	i	95	i
COc1cc2c(cc1NC(=O)CN1C(=O)NC3(CCc4ccccc43)C1=O)oc1ccccc12 (stereo not given)	i	i	i	54.6
Nc1cc2ccncc2c2ccccc12	nt	103	i	i
Cc1ccc(C(=O)Oc2csc(=S)n2C(=O)c2ccc(C)cc2)cc1	i	i	60.1	i
COc1cccc(-c2c(C(=O)N/N=C/c3sccc3C)nnn2-c2nonc2N)c1	i	i	91.5	i
COC(=O)[C@]1(C#N)CC(=O)N(Cc2ccc(Cl)cc2)[C@@H]1c1ccccc1	nt	i	nt	nt
COc1ccccc1NS(=O)(=O)c1cc(NC(=O)Nc2ccccc2)ccc1N1CCCCC1	i	i	i	i
CC(COc1cccc(F)c1)CN1CCC(C(O)(c2ccccc2)c2ccccc2)CC1 (stereo not given)	nt	i	nt	nt
O=C(O)c1cc(-c2ccc(/C=C3\NC(=O)N(c4ccccc4)C3=O)o2)ccc1Cl	+	i	i	i
Cc1ccc(C(=O)Nc2ccc3c(c2)C(=O)N(CC2CCCO2)C3=O)cc1 (stereo not given)	+	i	i	i
CN1CCN(C2=C(Cl)C(=O)C(c3cnc(N4CCCCC4)s3)=C(Cl)C2=O)CC1	i	nt	91.1	59.8
SMILES	Neddylation inh	proKLK7 act	PfGluPho inh	FAS-TE inh
O=C1C2C3c4ccccc4C(c4ccccc43)C2C(=O)N1c1nc(-c2ccccc2)cs1 (stereo not given)	i	i	i	i
COc1ccc(-n2nnc3c(SC(C(C)=O)C(=O)N(C)C)ncnc32)cc1 (stereo not given)	i	i	64	i
COc1cc(/C=C2/SC(=S)NC2=O)ccc1OS(=O)(=O)c1ccc(C)cc1	i	nt	i	57.0
Cn1c(N/N=C/c2cccs2)cc(=O)n(C)c1=O	i	i	i	i
CCOc1ccccc1N1C(=O)CC(N(O)c2ccccc2)C1=O (stereo not given)	i	67.4	i	i
COc1ccc(/C=C2\CC3(OC(=O)c4ccc(F)cc4)CCCN2C3)cc1 (stereo not given)	nt	i	nt	nt
COc1ccc(-c2cn3nc(C)c(C)nc3n2)cc1OC	i	i	i	i
CC1(C)CC(=O)C(C(C#Cc2ccccc2)C2=C(O)CC(C)(C)CC2=O)=C(O)C1	i	i	i	i
c1ccc2c(c1)[nH]c1c(N3CCOCC3)ncnc12	i	i	i	i
